The whole screen tested about 5,500 compounds, of which about 2,000 (36%) were called active. About 18% were inconclusive and are not listed. No stated cut-off is given here; in the data, active means normalized growth mostly below about 0.91 (no sharp cut-off); inconclusive means no clear call, values can overlap the other calls; inactive means mostly above about 0.92. Some of the results follow.
Experiment: chemical genetic growth profiling, strain panel (AID 1159580);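 further: tested at 20 µM; growth read once vehicle control cultures reached saturation at 30 °C; 1 = growth at the plate median or of vehicle wells; lower values mean less growth of the strain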
Conditions: growth OD
[1] = S. cerevisiae deletion strains, locus YAL013W, strain DEP1, active compounds read low
[2] = S. cerevisiae deletion strains, locus YBR229C, strain ROT2, active compounds read low
[3] = S. cerevisiae deletion strains, locus YDL101C, strain DUN1, active compounds read low
[4] = S. cerevisiae deletion strains, locus YDR150W, strain NUM1, active compounds read low
[5] = S. cerevisiae deletion strains, locus YEL061C, strain CIN8, active compounds read low
[6] = S. cerevisiae deletion strains, locus YGR078C, strain PAC10, active compounds read low
[7] = S. cerevisiae deletion strains, locus YHR030C, strain SLT2, active compounds read low
[8] = S. cerevisiae deletion strains, locus YHR087W, strain rtc3, active compounds read low
[9] = S. cerevisiae deletion strains, locus YJR043C, strain POL32, active compounds read low
[10] = S. cerevisiae deletion strains, locus YJR075W, strain HOC1, active compounds read low
[11] = S. cerevisiae deletion strains, locus YKL190W, strain CNB1, active compounds read low
[12] = S. cerevisiae deletion strains, locus YLR039C, strain RIC1, active compounds read low
[13] = S. cerevisiae deletion strains, locus YLR058C, strain SHM2 (second series), active compounds read low
[14] = S. cerevisiae deletion strains, locus YLR085C, strain ARP6, active compounds read low
[15] = S. cerevisiae deletion strains, locus YLR262C, strain YPT6, active compounds read low
[16] = S. cerevisiae deletion strains, locus YML094W, strain GIM5, active compounds read low
[17] = S. cerevisiae deletion strains, locus YMR219W, strain ESC1, active compounds read low
[18] = S. cerevisiae deletion strains, locus YMR263W, strain SAP30, active compounds read low
[19] = S. cerevisiae deletion strains, locus YNL153C, strain GIM3, active compounds read low
[20] = S. cerevisiae deletion strains, locus YNL298W, strain CLA4 (second series), active compounds read low
[21] = S. cerevisiae deletion strains, locus YNL322C, strain KRE1, active compounds read low
[22] = S. cerevisiae deletion strains, locus YNR030W, strain Alg12, active compounds read low
[23] = S. cerevisiae deletion strains, locus YPL055C, strain LGE1, active compounds read low
[24] = S. cerevisiae deletion strains, locus YPL241C, strain CIN2, active compounds read low
[25] = S. cerevisiae deletion strains, locus YPR135W, strain CTF4, active compounds read low

Measured: normalized growth

O=C(COC(=O)c1ccccc1C(=O)c1ccccc1)c1ccccc1
inactive: [1] 0.984 | [2] 0.988 | [3] 0.97 | [4] 0.969 | [5] 0.989 | [6] 0.98 | S. cerevisiae deletion strains, locus YGR229C, strain SMI1, active compounds read low 0.993 | [7] 0.861 | [8] 0.98 | [9] 0.979 | [10] 0.957 | [11] 0.998 | [12] 0.912 | [13] 0.984 | [14] 0.936 | [15] 0.933 | [16] 0.99 | [17] 0.978 | [18] 0.902 | [19] 0.99 | [20] 0.971 | [21] 0.989 | [22] 0.975 | [23] 0.979 | [24] 0.95 | [25] 0.868 | S. cerevisiae strains, strain wild type, active compounds read low 1

C/C(=N/NC(=O)c1ccc(C(C)(C)C)cc1)c1ccccc1O
active: S. cerevisiae deletion strains, locus YLR113W, strain HOG1, active compounds read low 0.779 | S. cerevisiae deletion strains, locus YPL256C, strain CLN2, active compounds read low 0.808
inactive: S. cerevisiae deletion strains, locus YAR019C, strain CDC15, active compounds read low 0.985 | S. cerevisiae deletion strains, locus YBL105C, strain PKC1, active compounds read low 0.979 | S. cerevisiae deletion strains, locus YBR135W, strain CKS1, active compounds read low 0.969 | S. cerevisiae deletion strains, locus YBR136W, strain MEC1, active compounds read low 0.979 | S. cerevisiae deletion strains, locus YBR160W, strain CDC28, active compounds read low 0.98 | S. cerevisiae deletion strains, locus YDL017W, strain CDC7, active compounds read low 0.979 | S. cerevisiae deletion strains, locus YDL028C, strain MPS1, active compounds read low 0.974 | [3] 0.963 | S. cerevisiae deletion strains, locus YDL108W, strain KIN28, active compounds read low 0.972 | S. cerevisiae deletion strains, locus YDL132W, strain cdc53, active compounds read low 0.98 | S. cerevisiae deletion strains, locus YDL214C, strain PRR2, active compounds read low 0.976 | S. cerevisiae deletion strains, locus YDR052C, strain DBF4, active compounds read low 0.979 | S. cerevisiae deletion strains, locus YDR054C, strain cdc34, active compounds read low 0.978 | S. cerevisiae deletion strains, locus YDR226W, strain ADK1, active compounds read low 0.971 | S. cerevisiae deletion strains, locus YDR477W, strain SNF1, active compounds read low 0.985 | S. cerevisiae deletion strains, locus YER123W, strain YCK3, active compounds read low 0.97 | S. cerevisiae deletion strains, locus YER133W, strain GLC7, active compounds read low 0.979 | S. cerevisiae deletion strains, locus YFL009W, strain cdc4, active compounds read low 0.977 | S. cerevisiae deletion strains, locus YFL029C, strain CAK1, active compounds read low 0.974 | S. cerevisiae deletion strains, locus YFR003C, strain YPI1, active compounds read low 0.979 | S. cerevisiae deletion strains, locus YFR019W, strain FAB1, active compounds read low 1.01 | S. cerevisiae deletion strains, locus YFR028C, strain CDC14, active compounds read low 0.981 | S. cerevisiae deletion strains, locus YGR040W, strain KSS1, active compounds read low 0.994 | S. cerevisiae deletion strains, locus YGR052W, strain FMP48, active compounds read low 1 | S. cerevisiae deletion strains, locus YGR092W, strain DBF2, active compounds read low 0.934 | [7] 0.876 | S. cerevisiae deletion strains, locus YHR079C, strain IRE1, active compounds read low 0.952 | S. cerevisiae deletion strains, locus YHR082C, strain KSP1, active compounds read low 1.07 | S. cerevisiae deletion strains, locus YHR205W, strain SCH9, active compounds read low 0.995 | S. cerevisiae deletion strains, locus YIL147C, strain SLN1, active compounds read low 0.976 | S. cerevisiae deletion strains, locus YJL095W, strain BCK1, active compounds read low 0.972 | S. cerevisiae deletion strains, locus YJL128C, strain PBS2, active compounds read low 0.939 | S. cerevisiae deletion strains, locus YJL157C, strain FAR1, active compounds read low 0.981 | S. cerevisiae deletion strains, locus YJR016C, strain ILV3, active compounds read low 0.987 | S. cerevisiae deletion strains, locus YJR066W, strain TOR1 (second series), active compounds read low 0.969 | S. cerevisiae deletion strains, locus YJR066W, strain TOR1, active compounds read low 1.05 | S. cerevisiae deletion strains, locus YKL048C, strain ELM1, active compounds read low 0.985 | S. cerevisiae deletion strains, locus YKL067W, strain YNK1, active compounds read low 0.966 | S. cerevisiae deletion strains, locus YKL101W, strain HSL1, active compounds read low 0.987 | S. cerevisiae deletion strains, locus YKL193C, strain SDS22, active compounds read low 0.988 | S. cerevisiae deletion strains, locus YKL203C, strain TOR2, active compounds read low 1.01 | S. cerevisiae deletion strains, locus YLR133W, strain CKI1, active compounds read low 0.988 | S. cerevisiae deletion strains, locus YLR403W, strain SFP1, active compounds read low 1 | S. cerevisiae deletion strains, locus YML070W, strain DAK1, active compounds read low 0.964 | S. cerevisiae deletion strains, locus YMR001C, strain CDC5, active compounds read low 0.978 | S. cerevisiae deletion strains, locus YMR205C, strain PFK2 (second series), active compounds read low 0.981 | S. cerevisiae deletion strains, locus YMR277W, strain FCP1, active compounds read low 0.98 | S. cerevisiae deletion strains, locus YNL006W, strain LST8, active compounds read low 0.976 | S. cerevisiae deletion strains, locus YNL020C, strain ARK1, active compounds read low 1.01 | S. cerevisiae deletion strains, locus YNL161W, strain CBK1, active compounds read low 0.983 | S. cerevisiae deletion strains, locus YNL183C, strain NPR1, active compounds read low 1.01 | S. cerevisiae deletion strains, locus YNL207W, strain RIO2, active compounds read low 0.969 | S. cerevisiae deletion strains, locus YNL222W, strain SSU72, active compounds read low 0.976 | S. cerevisiae deletion strains, locus YNL307C, strain MCK1 (second series), active compounds read low 1.01 | S. cerevisiae deletion strains, locus YOL078W, strain AVO1, active compounds read low 0.986 | S. cerevisiae deletion strains, locus YOL136C, strain PFK27, active compounds read low 0.977 | S. cerevisiae deletion strains, locus YOR061W, strain CKA2, active compounds read low 0.995 | S. cerevisiae deletion strains, locus YOR119C, strain RIO1, active compounds read low 1.05 | S. cerevisiae deletion strains, locus YOR231W, strain MKK1, active compounds read low 0.952 | S. cerevisiae deletion strains, locus YOR329C, strain SCD5, active compounds read low 0.975 | S. cerevisiae deletion strains, locus YPL031C, strain PHO85, active compounds read low 0.979 | S. cerevisiae deletion strains, locus YPL153C, strain RAD53, active compounds read low 0.981 | S. cerevisiae deletion strains, locus YPL204W, strain HRR25, active compounds read low 0.967 | S. cerevisiae deletion strains, locus YPL209C, strain IPL1, active compounds read low 0.977 | S. cerevisiae deletion strains, locus YPR025C, strain CCL1, active compounds read low 0.971 | S. cerevisiae deletion strains, locus YPR106W, strain ISR1, active compounds read low 0.986 | S. cerevisiae deletion strains, locus YPR111W, strain DBF20, active compounds read low 0.972 | S. cerevisiae deletion strains, strain NNK1, active compounds read low 0.966 | S. cerevisiae deletion strains, strain TSCII, active compounds read low 0.981

COc1cccc(NC(=O)NC2Cc3ccccc3C2)c1
inactive: [1] 0.975 | [2] 0.998 | [3] 0.991 | S. cerevisiae deletion strains, locus YDL134C, strain PPH21, active compounds read low 0.989 | [4] 0.867 | [5] 1 | [6] 0.989 | [7] 0.929 | [8] 1 | S. cerevisiae deletion strains, locus YJL187C, strain SWE1, active compounds read low 0.998 | [9] 0.982 | [10] 0.996 | [11] 0.996 | [12] 0.996 | [13] 0.992 | [14] 0.952 | [15] 0.96 | [16] 0.992 | [17] 0.99 | [18] 0.927 | S. cerevisiae deletion strains, locus YMR307W, strain GAS1, active compounds read low 0.999 | [19] 0.994 | [20] 0.973 | [21] 1.01 | [22] 0.978 | S. cerevisiae deletion strains, locus YOL006C, strain TOP1, active compounds read low 0.937 | [23] 0.883 | [24] 0.986 | [25] 0.877

CN(C)C(=O)N=NC(=O)N(C)C
inactive: S. cerevisiae deletion strains, locus YAL040C, strain CLN3, active compounds read low 0.985 | S. cerevisiae deletion strains, locus YCL061C, strain MRC1 (second series), active compounds read low 0.994 | S. cerevisiae deletion strains, locus YDR363W, strain ESC2, active compounds read low 1.04 | S. cerevisiae deletion strains, locus YER002W, strain NOP16, active compounds read low 1.03 | [6] 0.99 | [10] 1.02 | S. cerevisiae deletion strains, locus YNL128W, strain TEP1, active compounds read low 0.983 | [19] 0.968 | S. cerevisiae deletion strains, locus YNL175C, strain NOP13, active compounds read low 0.996 | S. cerevisiae deletion strains, locus YNL197C, strain WHI3, active compounds read low 0.984 | S. cerevisiae deletion strains, locus YNL224C, strain SQS1, active compounds read low 1.01 | [21] 1.02 | S. cerevisiae deletion strains, locus YOR083W, strain WHI5 (second series), active compounds read low 0.968 | [23] 1.06
